Values joined by “and” are separate entries in the source; they are usually repeats but may differ in a detail not shown here. Equal values may be shown once. Screen size: about 5,500 compounds; about 2,000 (36%) were called active. Another 18% or so got no clear call; they are omitted. Rule as the data show it: active = normalized growth mostly below about 0.91 (no sharp cut-off); inconclusive = no clear call, values can overlap the other calls; inactive = mostly above about 0.92. The list shows a part of the results.
Assay: chemical genetic growth profiling, strain panel (AID 1159580);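 also: tested at 20 µM; growth read once vehicle control cultures reached saturation at 30 °C; 1 = growth at the plate median or of vehicle wells; lower values mean less growth of the strain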
Conditions: S. cerevisiae deletion strains, growth OD
[1] = locus YGR078C, strain PAC10, hits give low values
[2] = locus YNL153C, strain GIM3, hits give low values

Measured: normalized growth

Cn1c(=O)c2[nH]c(-c3ccc(S(=O)(=O)O)cc3)nc2n(C)c1=O
inactive: locus YAL040C, strain CLN3, hits give low values 1.01 | locus YCL061C, strain MRC1 (second series), hits give low values 1.01 | locus YER002W, strain NOP16, hits give low values 1.01 | [1] 1.01 | [2] 1.03 | locus YNL175C, strain NOP13, hits give low values 1.01 | locus YNL197C, strain WHI3, hits give low values 0.993 | locus YNL224C, strain SQS1, hits give low values 1 | locus YOR083W, strain WHI5 (second series), hits give low values 0.98 | locus YPL055C, strain LGE1, hits give low values 1 | locus YPL241C, strain CIN2, hits give low values 1.02

COC(=O)CC1C(C)(C)C(OC(C)=O)[C@@H]2[C@@H](OC(C)=O)[C@]34O[C@@]2(O)[C@]1(C)C3CC[C@]1(C)C4=CC(=O)O[C@H]1c1ccoc1 (stereo not given in full)
inactive: locus YAL013W, strain DEP1, hits give low values 1.02 | locus YAL021C, strain ccr4, hits give low values 1.03 | locus YAL026C, strain drs2, hits give low values 0.991 | locus YAL030W, strain snc1, hits give low values 1.01 | locus YBL061C, strain skt5, hits give low values 0.998 | locus YBR009C, strain hhf1, hits give low values 1.03 | locus YBR021W, strain FUR4, hits give low values 1.04 | locus YBR023C, strain chs3, hits give low values 1.01 | locus YBR171W, strain sec66, hits give low values 1 | locus YBR229C, strain ROT2, hits give low values 0.96 | locus YBR231C, strain swc5, hits give low values 1.01 | locus YBR279W, strain paf1, hits give low values 1.01 | locus YCL011C, strain gbp2, hits give low values 1.01 | locus YCL016C, strain dcc1, hits give low values 1.02 | locus YCL029C, strain bik1, hits give low values 1.02 | locus YCL061C, strain MRC1, hits give low values 1.01 | locus YCL069W, strain vba3, hits give low values 1.01 | locus YCR088W, strain abp1, hits give low values 1.01 | locus YDL005C, strain med2, hits give low values 0.991 | locus YDL035C, strain GPR1, hits give low values 0.98 | locus YDL040C, strain nat1, hits give low values 1.02 | locus YDL074C, strain BRE1, hits give low values 1.03 | locus YDL101C, strain DUN1, hits give low values 1.02 | locus YDL134C, strain PPH21, hits give low values 1.05 | locus YDL185W, strain tfp1, hits give low values 0.977 | locus YDL192W, strain arf1, hits give low values 0.983 | locus YDR001C, strain nth1, hits give low values 1.01 | locus YDR069C, strain doa4, hits give low values 1.02 | locus YDR101C, strain arx1, hits give low values 0.975 | locus YDR137W, strain rgp1, hits give low values 0.93 | locus YDR150W, strain NUM1, hits give low values 1.01 | locus YDR159W, strain sac3, hits give low values 1 | locus YDR162C, strain NBP2, hits give low values 1 | locus YDR195W, strain ref2 1.01 | locus YDR297W, strain sur2, hits give low values 1.02 | locus YDR318W, strain mcm21, hits give low values 0.997 | locus YDR334W, strain swr1, hits give low values 1.01 | locus YDR335W, strain msn5, hits give low values 1.01 | locus YDR388W, hits give low values 1.02 | locus YDR392W, strain spt3, hits give low values 1.07 | locus YDR502C, strain sam2, hits give low values 1.03 | locus YEL003W, strain gim4, hits give low values 1.01 | locus YEL037C, strain rad23, hits give low values 1 | locus YEL061C, strain CIN8 (second series), hits give low values 1 | locus YEL061C, strain CIN8, hits give low values 1 | locus YER015W, strain faa2, hits give low values 1.01 | locus YER016W, strain bim1, hits give low values 1.01 | locus YER110C, hits give low values 0.998 | locus YER111C, strain swi4, hits give low values 0.988 | locus YER155C, strain BEM2 (second series), hits give low values 1.05 | locus YER155C, strain BEM2, hits give low values 1.01 | locus YER167W, strain BCK2, hits give low values 0.991 | locus YFR010W, strain ubp6, hits give low values 1 | locus YGL078C, strain dbp3, hits give low values 1.01 | locus YGL086W, strain mad1, hits give low values 1.02 | locus YGL167C, strain pmr1, hits give low values 1.01 | locus YGL173C, strain kem1, hits give low values 1 | locus YGL227W, strain vid30, hits give low values 1 | locus YGL240W, strain doc1, hits give low values 1.01 | locus YGL248W, strain PDE1, hits give low values 1.03 | locus YGL253W, strain hxk2, hits give low values 0.953 | [1] 1.05 | locus YGR135W, strain pre9, hits give low values 1.08 | locus YGR252W, strain gcn5, hits give low values 1.09 | locus YHR013C, strain ard1, hits give low values 1.02 | locus YHR027C, strain rpn1, hits give low values 1.01 | locus YHR030C, strain SLT2, hits give low values 1.03 | locus YHR079C, strain IRE1 (second series), hits give low values 0.989 | locus YHR079C, strain IRE1, hits give low values 1.04 | locus YHR094C, strain hxt1, hits give low values 1 | locus YHR129C, strain ARP1, hits give low values 1.02 | locus YHR142W, strain chs7, hits give low values 0.983 | locus YHR200W, strain rpn10, hits give low values 1.03 | locus YIL066C, strain RNR3, hits give low values 0.979 | locus YIL073C, strain SPO22, hits give low values 0.988 | locus YIL125W, strain kgd1, hits give low values 0.991 | locus YIR030C, strain dcg1, hits give low values 0.996 | locus YJL092W, strain hpr5, hits give low values 1.01 | locus YJL095W, strain BCK1 (second series), hits give low values 0.999 | locus YJL095W, strain BCK1, hits give low values 1.07 and 1.02 | locus YJL115W, strain asf1, hits give low values 0.998 | locus YJL129C, strain trk1, hits give low values 0.984 | locus YJL134W, strain LCB3, hits give low values 0.996 | locus YJL154C, strain vps35, hits give low values 1.02 | locus YJL164C, strain tpk1, hits give low values 1 | locus YJL166W, strain qcr8, hits give low values 1.01 | locus YJL168C, strain set2, hits give low values 1.02 | locus YJL187C, strain SWE1 (second series), hits give low values 1.04 | locus YJR066W, strain TOR1, hits give low values 0.963 | locus YKL009W, strain mrt4, hits give low values 0.921 | locus YKL068W, hits give low values 0.99 | locus YKL085W, strain MDH1 (second series), hits give low values 1.01 | locus YKL085W, strain MDH1, hits give low values 1.01 | locus YKL160W, strain elf1, hits give low values 1.01 | locus YKL190W, strain CNB1, hits give low values 1 | locus YKR001C, strain vps1, hits give low values 0.978 | locus YKR026C, strain gcn3, hits give low values 1.01 | locus YKR091W, strain srl3, hits give low values 1.01 | locus YLL001W, strain dnm1, hits give low values 1 | locus YLL026W, hits give low values 0.999 | locus YLL041C, strain sdh2, hits give low values 0.998 | locus YLR027C, strain aat2, hits give low values 1.01 | locus YLR039C, strain RIC1, hits give low values 0.934 | locus YLR058C, strain SHM2, hits give low values 0.988 | locus YLR102C, strain apc9, hits give low values 1.01 | locus YLR113W, strain HOG1, hits give low values 0.998 | locus YLR221C, strain rsa3, hits give low values 1.03 | locus YLR258W, strain gsy2, hits give low values 1 | locus YLR262C, strain YPT6 (second series), hits give low values 0.963 | locus YLR262C, strain YPT6, hits give low values 0.899 | locus YLR268W, strain sec22, hits give low values 0.983 | locus YLR320W, strain mms22, hits give low values 1.01 | locus YLR330W, strain CHS5, hits give low values 1.01 | locus YLR342W, strain FKS1 (second series), hits give low values 1.06 | locus YLR342W, strain FKS1, hits give low values 1.01 | locus YLR357W, strain rsc2, hits give low values 1.06 | locus YLR370C, strain arc18, hits give low values 1.03 | locus YLR371W, strain rom2, hits give low values 1.01 | locus YLR384C, strain iki3, hits give low values 0.99 | locus YLR418C, strain cdc73, hits give low values 1.07 | locus YML016C, strain PPZ1, hits give low values 1.01 | locus YML032C, strain rad52, hits give low values 0.991 | locus YML120C, strain ndi1, hits give low values 1.03 | locus YML124C, strain tub3, hits give low values 0.997 | locus YMR058W, strain fet3, hits give low values 1.01 | locus YMR078C, strain ctf18, hits give low values 0.998 | locus YMR125W, strain sto1, hits give low values 1.02 | locus YMR129W, hits give low values 0.996 | locus YMR205C, strain PFK2, hits give low values 1.02 | locus YMR223W, strain ubp8, hits give low values 1.03 | locus YMR231W, strain pep5, hits give low values 0.994 | locus YMR307W, strain GAS1, hits give low values 1.02 | locus YNL067W, strain RPL9B, hits give low values 1.05 | locus YNL071W, strain lat1, hits give low values 1.01 | locus YNL128W, strain TEP1, hits give low values 0.97 | [2] 1.05 | locus YNL183C, strain NPR1, hits give low values 0.978 | locus YNL209W, strain ssb2, hits give low values 1.02 | locus YNL233W, strain BNI4, hits give low values 1.08 | locus YNL248C, strain rpa49, hits give low values 0.999 | locus YNL250W, strain rad50, hits give low values 1 | locus YNL271C, strain bni1, hits give low values 1 | locus YNL298W, strain CLA4, hits give low values 1.01 | locus YNL307C, strain MCK1, hits give low values 1.01 | locus YNL322C, strain KRE1 (second series), hits give low values 1.01 | locus YNR049C, strain mso1, hits give low values 1.01 | locus YNR052C, strain pop2, hits give low values 1.06 | locus YOL012C, strain htz1 1.16 | locus YOL147C, strain pex11, hits give low values 1 | locus YOR001W, strain rrp6, hits give low values 1.02 | locus YOR061W, strain CKA2, hits give low values 0.946 | locus YOR069W, strain VPS5, hits give low values 1.01 | locus YOR070C, strain gyp1, hits give low values 1.01 | locus YOR080W, strain dia2, hits give low values 1 | locus YOR083W, strain WHI5, hits give low values 1.01 | locus YOR106W, strain vam3, hits give low values 1.02 | locus YOR136W, strain idh2, hits give low values 1.02 | locus YOR144C, strain elg1, hits give low values 1 | locus YOR184W, strain ser1, hits give low values 0.957 | locus YOR231W, strain MKK1, hits give low values 0.995 | locus YOR265W, strain rbl2, hits give low values 1 | locus YOR270C, strain vph1, hits give low values 0.806 | locus YOR290C, strain snf2, hits give low values 1.01 | locus YOR316C, strain cot1, hits give low values 1.01 | locus YPL051W, strain arl3, hits give low values 1.02 | locus YPL078C, strain atp4, hits give low values 1 | locus YPL106C, strain sse1, hits give low values 1.06 | locus YPL240C, strain hsp82, hits give low values 1.01 | locus YPL256C, strain CLN2, hits give low values 1.04 | locus YPR119W, strain clb2, hits give low values 1 | locus YPR141C, strain kar3, hits give low values 0.979 | locus YPR163C, strain tif3, hits give low values 1.01 | locus YPR167C, strain met16, hits give low values 1.01 | strain wtn01, hits give low values 0.982

Reference: PubChem BioAssay AID1159580 (chemical genetic matrix, 2015)
